Experimental data reported in PubChem BioAssay (Tox21).
Inconclusive results are not listed. Values without a mark were called inactive. Calls come from the whole dose curve; as a rule, active = well fitted cell-killing curve with a large enough effect in the repeat runs; inconclusive = weak or mixed curves, or effect the other way; inactive = no such curve, though single readings can be large or run the other way.

Experiment: qHTS assay to identify small molecule agonists of the RXR signaling pathway - cell viability counter screen (AID 1159529);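 note: HEK 293T cells carrying an RXR-alpha UAS beta-lactamase reporter; nearly all actives have a fitted effect of over 50% in size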
Conditions: RXR-alpha-bla HEK293T viability, CellTiter-Glo, 16 h; series mostly up to 76.8 µM; activity change, negative = cytotoxicity: at the top concentration
In short: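 Counter screen: CellTiter-Glo luminescence. Cells: RXR-alpha-UAS-bla HEK 293T. Medium: 2% charcoal-stripped FBS. Treatment: 16 h, 37 C. Reagent incubation: 30 min, RT.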
% is set by controls: 0 for no effect and ±100 for the full control effect.

Compound	activity change, negative = cytotoxicity
CCc1cc(S(=O)(=O)O)c2cc(C(C)C)cccc1-2	10.6% [at 35.3 µM]
CCCc1ccccc1O	-5.56%
OCCN1C[C@H](O)[C@@H](O)[C@H](O)[C@H]1CO	2.23% [at 35.3 µM]
CC(C)CCCC(C)CCCC(C)CCCCC(C)CCCC(C)CCCC(C)C (configuration not stated)	0.67% [at 35.3 µM]
C=CCn1c(=O)n([C@@H]2O[C@H](CO)[C@@H](O)[C@H]2O)c2nc(N)[nH]c(=O)c21	-0.61% [at 35.3 µM]
NC(=S)Nc1cccc2ccccc12	-0.564% [at 6.97 µM]
O=C(O)C1CCC1	12.3% [at 35.3 µM]
COc1cc(O)cc(O)c1	3.19% [at 35.3 µM]
CCCCCCCCCCC1CO1 (configuration not stated)	-4.11%
c1ccc(CCCc2ccccn2)cc1	-12.4%
Nc1nc2c(ncn2CCC(CO)CO)c(=O)[nH]1	0.979% [at 35.3 µM]
Nc1[nH]c(=O)ncc1F	12.8% [at 35.3 µM]
CC(C)N1C(=O)c2ccccc2C1=O	9.99%
NC(=O)c1c(Cl)cccc1Cl	-10.1%
CC(C)c1cccc(O)c1	-0.0314%
Fc1ccccc1-c1ccccc1	-1.49%
CNc1ncnc2nc[nH]c12	-2.61%
Cc1ccccc1C(=O)O	12.5%
CCC(C)(C)C1CCC(OC)CC1 (configuration not stated)	1.46%
CN1[C@@H]2CC[C@H]1CC(NC(=O)n1c(=O)[nH]c3ccccc31)C2 (some centres not stated)	-18.6% [at 35.3 µM]
C=C(C)C(=O)NCCC[N+](C)(C)C	-0.416%
CN(C)N=Nc1ccccc1	-3.65%
COc1cccc(Br)c1	14.5%
C=CCSCC1Nc2cc(Cl)c(S(N)(=O)=O)cc2S(=O)(=O)N1 (configuration not stated)	11.7% [at 35.3 µM]
Nc1ccc2cc(S(=O)(=O)O)ccc2c1	3.57%
CC(CCO)CCCC(C)(C)O (configuration not stated)	0.905%
CCCC(=O)O[C@]1(C(=O)CCl)[C@@H](C)C[C@H]2[C@@H]3CCC4=CC(=O)C=C[C@]4(C)[C@@]3(F)C(=O)C[C@@]21C	-1.75% [at 35.3 µM]
